Data taken from PubChem BioAssay (NCI).
Compounds without any hit were thinned out: in the full panel of roughly 79,000, 15% have a hit. Values without a mark were called inactive. Calls of active or inactive are those of the source. Cut-off read from the data, not from the text of the source: active = growth inhibition above about 70%; inactive = the rest.

Experiments:
[1] = NCI Yeast Anticancer Drug Screen. Data for the rad52 strain (AID 147);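 note: 0% = growth of vehicle-treated control cultures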; details: S. cerevisiae rad52 mutant growth inhibition, stronger effect = higher value
Method in brief: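 Inhibition of yeast growth, referenced to vehicle controls, was the measured output for a strain with defective DNA damage repair.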

[2] = NCI Yeast Anticancer Drug Screen. Data for the wt1 strain (AID 149);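 note: 0% = growth of vehicle-treated wt1 cultures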; details: S. cerevisiae wt1 strain (SPY 50644) growth inhibition, stronger effect = higher value
Method in brief: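 The wt1 strain was treated with compounds, and growth was compared with vehicle-treated cultures to give inhibition.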

[3] = NCI Yeast Anticancer Drug Screen. Data for the rad50EPP+ strain (AID 151);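 note: 0% = growth of vehicle-treated control cultures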; details: S. cerevisiae rad50 mutant strain, stronger effect = higher value
Method in brief: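 Genetically defined yeast (rad50EPP+, DNA damage repair alteration) is grown with compound, and inhibition of growth is expressed relative to vehicle-treated controls.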

[4] = NCI Yeast Anticancer Drug Screen. Data for the mgt1 strain (AID 153); details: S. cerevisiae mgt1 mutant growth inhibition, stronger effect = higher value
Method in brief: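 In the mgt1 strain, test compounds were added and growth inhibition was determined relative to vehicle-treated controls.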

[5] = NCI Yeast Anticancer Drug Screen. Data for the rad50 strain (AID 155);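 note: 0% = growth of vehicle-only cultures of the same strain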; details: S. cerevisiae rad50 strain growth inhibition, stronger effect = higher value
Method in brief: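 Cells are treated with compound, grown, and their growth is then scored against vehicle-only cultures of the same repair-deficient yeast strain.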

[6] = NCI Yeast Anticancer Drug Screen. Data for the mec2-1 strain (AID 157); details: S. cerevisiae mec2-1 strain, stronger effect = higher value
Method in brief: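 Each compound was tested on mec2-1 yeast, a strain altered in DNA damage repair or cell cycle control. Growth inhibition is reported relative to vehicle.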

[7] = NCI Yeast Anticancer Drug Screen. Data for the rad14 strain (AID 159);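 note: 0% = growth of vehicle-treated control cultures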; details: S. cerevisiae rad14 strain growth inhibition, stronger effect = higher value
Method in brief: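 Readout: yeast growth inhibition, referenced to vehicle-only cultures. Strain bears a defined alteration in DNA damage repair.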

[8] = NCI Yeast Anticancer Drug Screen. Data for the sgs1 mgt1 strain (AID 161);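 note: 0% = growth of cultures given vehicle only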; details: S. cerevisiae sgs1 mgt1 strain, stronger effect = higher value
Method in brief: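 Test agents were incubated with a DNA-repair-mutant yeast strain. Growth was then read and compared against vehicle-treated controls.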

[9] = NCI Yeast Anticancer Drug Screen. Data for the CLN2oe strain (AID 163);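 note: 0% = growth of vehicle-only control cultures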; details: S. cerevisiae CLN2oe strain, stronger effect = higher value
Method in brief: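 First, the altered yeast strain was treated with each compound; second, its growth was measured; finally, inhibition was derived by comparison with vehicle controls.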

[10] = NCI Yeast Anticancer Drug Screen. Data for the cln2 rad14 strain (AID 165);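 note: 0% = growth equal to vehicle treated cultures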; details: S. cerevisiae cln2 rad14 strain, stronger effect = higher value
Method in brief: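 Test compounds were added to cln2 rad14 yeast cultures; inhibition of growth was then determined by comparison with vehicle treatment.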

[11] = NCI Yeast Anticancer Drug Screen. Data for the bub3 strain (AID 167); details: S. cerevisiae bub3 mutant strain, stronger effect = higher value
Method in brief: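 Part of a panel of yeast mutants defective in DNA damage repair or cell cycle regulation. Each strain is grown with compound, and inhibition is calculated relative to solvent-treated cultures.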

[12] = NCI Yeast Anticancer Drug Screen. Data for the wt2 strain (AID 169);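 note: 0% = growth of vehicle-treated yeast cultures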; details: S. cerevisiae wt2 strain growth inhibition, stronger effect = higher value
Method in brief: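 The panel's yeast strains carry defined changes in DNA repair or cell cycle genes. Each strain is grown with compound, and growth loss is scored relative to vehicle.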

[13] = NCI Yeast Anticancer Drug Screen. Data for the mlh1 strain (AID 171);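 note: 0% = growth of vehicle-treated control cultures of the same strain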; details: S. cerevisiae mlh1 strain growth inhibition, stronger effect = higher value
Method in brief: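 Inhibition values reflect reduced yeast growth in the presence of compound, referenced to vehicle controls, using a strain chosen for its alteration in DNA repair or cell cycle control.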

[14] = NCI Yeast Anticancer Drug Screen. Data for the sgs1 strain (AID 173);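 note: 0% = growth of vehicle-only control cultures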; details: S. cerevisiae sgs1 mutant, stronger effect = higher value
Method in brief: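 Vehicle-treated cultures served as reference for growth inhibition of a yeast strain altered in DNA damage repair or cell cycle control after compound exposure.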

[15] = NCI Yeast Anticancer Drug Screen. Data for the mlh1 rad18 strain (AID 175); details: S. cerevisiae mlh1 rad18 strain growth inhibition, stronger effect = higher value
Method in brief: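 Inhibition values reflect reduced growth of mutant yeast versus vehicle-treated controls following compound exposure; the mutations affect DNA damage repair.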

[16] = NCI Yeast Anticancer Drug Screen. Data for the rad18 strain (AID 177); details: S. cerevisiae rad18 mutant growth inhibition, stronger effect = higher value
Method in brief: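 Steps: expose repair-mutant yeast to compound; measure growth; express as inhibition relative to vehicle control.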

[17] = at 5.0 µM (retest, dose inferred, filed as 0.5)
[18] = at 50.0 µM (retest, dose inferred, filed as 5.0)

SMILES: O=C(N=Nc1cc(Cl)ccc1Cl)NNc1cc(Cl)ccc1Cl
- growth inhibition ([1]; at 1.2 µM): -2%
- growth inhibition ([1]; at 3.7 µM): -4%
- growth inhibition ([1]; at 11.0 µM): -3%
- growth inhibition ([1]; at 33.0 µM): -2%
- growth inhibition ([1]; at 100.0 µM): 2%
- growth inhibition ([2]; at 1.2 µM): -2%
- growth inhibition ([2]; at 3.7 µM): 0%
- growth inhibition ([2]; at 11.0 µM): -1%
- growth inhibition ([2]; at 33.0 µM): 0%
- growth inhibition ([2]; at 100.0 µM): 4%
- growth inhibition ([3]; at 1.2 µM): -1%
- growth inhibition ([3]; at 3.7 µM): -3%
- growth inhibition ([3]; at 11.0 µM): -1%
- growth inhibition ([3]; at 33.0 µM): -3%
- growth inhibition ([3]; at 100.0 µM): 4%
- growth inhibition ([4]; at 1.2 µM): -3%
- growth inhibition ([4]; at 3.7 µM): -4%
- growth inhibition ([4]; at 11.0 µM): 17%
- growth inhibition ([4]; at 33.0 µM): -12%
- growth inhibition ([4]; at 100.0 µM): 2%
- growth inhibition ([5]; at 1.2 µM): -2%
- growth inhibition ([5]; at 3.7 µM): -2%
- growth inhibition [5, 17]: -2%
- growth inhibition ([5]; at 11.0 µM): -23%
- growth inhibition ([5]; at 33.0 µM): -1%
- growth inhibition [5, 18]: 76% (active)
- growth inhibition ([5]; at 50.0 µM): 74.4% (active)
- growth inhibition ([5]; at 100.0 µM): 3%
- growth inhibition ([6]; at 1.2 µM): -1%
- growth inhibition ([6]; at 3.7 µM): 0%
- growth inhibition [6, 17]: 19%
- growth inhibition ([6]; at 11.0 µM): 3%
- growth inhibition ([6]; at 33.0 µM): -1%
- growth inhibition [6, 18]: 79% (active)
- growth inhibition ([6]; at 50.0 µM): 78.1% (active)
- growth inhibition ([6]; at 100.0 µM): 4%
- growth inhibition ([7]; at 1.2 µM): -3%
- growth inhibition ([7]; at 3.7 µM): -4%
- growth inhibition ([7]; at 11.0 µM): -5%
- growth inhibition ([7]; at 33.0 µM): 2%
- growth inhibition ([7]; at 100.0 µM): 3%
- growth inhibition [8, 17]: 3%
- growth inhibition [8, 18]: 73% (active)
- growth inhibition ([8]; at 50.0 µM): 66.5%
- growth inhibition ([9]; at 1.2 µM): 0%
- growth inhibition ([9]; at 3.7 µM): -7%
- growth inhibition ([9]; at 11.0 µM): 0%
- growth inhibition ([9]; at 33.0 µM): 0%
- growth inhibition ([9]; at 100.0 µM): 9%
- growth inhibition [10, 17]: 39%
- growth inhibition [10, 18]: 82% (active)
- growth inhibition ([10]; at 50.0 µM): 71.8% (active)
- growth inhibition ([11]; at 1.2 µM): -1%
- growth inhibition ([11]; at 3.7 µM): 2%
- growth inhibition [11, 17]: -30%
- growth inhibition ([11]; at 11.0 µM): 3%
- growth inhibition ([11]; at 33.0 µM): -7%
- growth inhibition [11, 18]: 81% (active)
- growth inhibition ([11]; at 50.0 µM): 60.1%
- growth inhibition ([11]; at 100.0 µM): -6%
- growth inhibition ([12]; at 1.2 µM): -1%
- growth inhibition ([12]; at 3.7 µM): -3%
- growth inhibition ([12]; at 11.0 µM): -2%
- growth inhibition ([12]; at 33.0 µM): -1%
- growth inhibition ([12]; at 100.0 µM): 2%
- growth inhibition ([13]; at 1.2 µM): -1%
- growth inhibition ([13]; at 3.7 µM): -5%
- growth inhibition ([13]; at 11.0 µM): -3%
- growth inhibition ([13]; at 33.0 µM): -1%
- growth inhibition ([13]; at 100.0 µM): 1%
- growth inhibition ([14]; at 1.2 µM): -2%
- growth inhibition ([14]; at 3.7 µM): -1%
- growth inhibition ([14]; at 11.0 µM): -1%
- growth inhibition ([14]; at 33.0 µM): -1%
- growth inhibition ([14]; at 100.0 µM): 1%
- growth inhibition [15, 17]: 5%
- growth inhibition [15, 18]: 86% (active)
- growth inhibition ([15]; at 50.0 µM): 68.9%
- growth inhibition ([16]; at 1.2 µM): -4%
- growth inhibition ([16]; at 3.7 µM): -3%
- growth inhibition ([16]; at 11.0 µM): -6%
- growth inhibition ([16]; at 33.0 µM): -21%
- growth inhibition ([16]; at 100.0 µM): 3%

SMILES: CC(C)NC(=O)OCc1c(COC(=O)NC(C)C)c(-c2ccc(Cl)c(Cl)c2)n2c1CCC2
- growth inhibition ([1]; at 1.2 µM): -38%
- growth inhibition ([1]; at 3.7 µM): -28%
- growth inhibition ([1]; at 11.0 µM): -19%
- growth inhibition ([1]; at 33.0 µM): 1%
- growth inhibition ([1]; at 100.0 µM): 68%
- growth inhibition ([2]; at 1.2 µM): -38%
- growth inhibition ([2]; at 3.7 µM): -34%
- growth inhibition ([2]; at 11.0 µM): -45%
- growth inhibition ([2]; at 33.0 µM): -32%
- growth inhibition ([2]; at 100.0 µM): 30%
- growth inhibition ([3]; at 1.2 µM): -23%
- growth inhibition ([3]; at 3.7 µM): -18%
- growth inhibition ([3]; at 11.0 µM): -5%
- growth inhibition ([3]; at 33.0 µM): -18%
- growth inhibition ([3]; at 100.0 µM): -4%
- growth inhibition ([4]; at 1.2 µM): -60%
- growth inhibition ([4]; at 3.7 µM): -48%
- growth inhibition ([4]; at 11.0 µM): -59%
- growth inhibition ([4]; at 33.0 µM): -39%
- growth inhibition ([4]; at 100.0 µM): 76% (active)
- growth inhibition ([5]; at 1.2 µM): -35%
- growth inhibition ([5]; at 3.7 µM): -29%
- growth inhibition [5, 17]: 8%
- growth inhibition ([5]; at 11.0 µM): -24%
- growth inhibition ([5]; at 33.0 µM): 1%
- growth inhibition [5, 18]: 44%
- growth inhibition ([5]; at 50.0 µM): 58.6%
- growth inhibition ([5]; at 100.0 µM): 63%
- growth inhibition ([6]; at 1.2 µM): -71%
- growth inhibition ([6]; at 3.7 µM): -61%
- growth inhibition [6, 17]: -1%
- growth inhibition ([6]; at 11.0 µM): -56%
- growth inhibition ([6]; at 33.0 µM): -53%
- growth inhibition [6, 18]: 8%
- growth inhibition ([6]; at 50.0 µM): 47.6%
- growth inhibition ([6]; at 100.0 µM): 47%
- growth inhibition ([7]; at 1.2 µM): -33%
- growth inhibition ([7]; at 3.7 µM): -26%
- growth inhibition ([7]; at 11.0 µM): -30%
- growth inhibition ([7]; at 33.0 µM): 10%
- growth inhibition ([7]; at 100.0 µM): 84% (active)
- growth inhibition [8, 17]: 9%
- growth inhibition [8, 18]: 72% (active)
- growth inhibition ([8]; at 50.0 µM): 23%
- growth inhibition ([9]; at 1.2 µM): 4%
- growth inhibition ([9]; at 3.7 µM): 0%
- growth inhibition ([9]; at 11.0 µM): 4%
- growth inhibition ([9]; at 33.0 µM): 11%
- growth inhibition ([9]; at 100.0 µM): 32%
- growth inhibition [10, 17]: 23%
- growth inhibition [10, 18]: 24%
- growth inhibition ([10]; at 50.0 µM): 3.3%
- growth inhibition ([11]; at 1.2 µM): -65%
- growth inhibition ([11]; at 3.7 µM): -66%
- growth inhibition [11, 17]: 18%
- growth inhibition ([11]; at 11.0 µM): -69%
- growth inhibition ([11]; at 33.0 µM): -34%
- growth inhibition [11, 18]: 79% (active)
- growth inhibition ([11]; at 50.0 µM): 17.4%
- growth inhibition ([11]; at 100.0 µM): 63%
- growth inhibition ([12]; at 1.2 µM): -31%
- growth inhibition ([12]; at 3.7 µM): -21%
- growth inhibition ([12]; at 11.0 µM): -31%
- growth inhibition ([12]; at 33.0 µM): -36%
- growth inhibition ([12]; at 100.0 µM): 26%
- growth inhibition ([13]; at 1.2 µM): -44%
- growth inhibition ([13]; at 3.7 µM): -71%
- growth inhibition ([13]; at 11.0 µM): -69%
- growth inhibition ([13]; at 33.0 µM): -40%
- growth inhibition ([13]; at 100.0 µM): 76% (active)
- growth inhibition ([14]; at 1.2 µM): -21%
- growth inhibition ([14]; at 3.7 µM): -17%
- growth inhibition ([14]; at 11.0 µM): -1%
- growth inhibition ([14]; at 33.0 µM): 12%
- growth inhibition ([14]; at 100.0 µM): 80% (active)
- growth inhibition [15, 17]: 13%
- growth inhibition [15, 18]: 68%
- growth inhibition ([15]; at 50.0 µM): 69.2%
- growth inhibition ([16]; at 1.2 µM): -17%
- growth inhibition ([16]; at 3.7 µM): 2%
- growth inhibition ([16]; at 11.0 µM): 1%
- growth inhibition ([16]; at 33.0 µM): 34%
- growth inhibition ([16]; at 100.0 µM): 84% (active)
